According to PubChem BioAssay AID652042 (Broad Institute, 2013):
The campaign covered roughly 1,100 compounds. About 350 (32%) were called active. No rule for the calls is given here. Only a sample is shown. Where a call stands in place of a potency, no number is given. Potency and affinity values are given separately.

Assay: viability loss in CEM21 cells – cell-based, CellTiter-Glo luminescence, cherry-picked, cytotoxicity control for viral fusion inhibitor project, dose response (AID 652042)
Conditions: CellTiter-Glo ATP luminescence, 24 h; series mostly up to 35 µM

Compound | activity change, negative = cytotoxicity
C[C@H](CO)N1C[C@H](C)[C@@H](CN(C)S(=O)(=O)c2ccc(F)cc2)Oc2ccc(NS(=O)(=O)c3cn(C)cn3)cc2CC1=O | inactive
CC(C)(C)N1C(=O)[C@H]2[C@@H](c3ccc(Br)cc3)N3C(=O)N(c4cccc(Cl)c4)C(=O)[C@@]3(C)[C@H]2C1=O | inactive
CC[C@@]12C(=O)N(c3cccc(F)c3)C(=O)N1[C@H](c1ccc(Br)cc1)[C@@H]1C(=O)N(C(C)(C)C)C(=O)[C@@H]12 | inactive
Cc1cc(C)c2nc(C(F)(F)F)nc(N3CCN(C(=O)c4ccco4)CC3)c2c1 | inactive
CCC(NS(=O)(=O)c1c(C)[nH]c(=O)[nH]c1=O)C12CC3CC(CC(C3)C1)C2 (configuration not stated) | inactive
COC(=O)C1=C(C)N(Cc2ccc(Cl)cc2)C(=S)NC1c1ccc(OC)cc1 (configuration not stated) | inactive
CC1=C(C(=O)OCc2ccc3c(c2)OCO3)C(c2ccc(F)cc2)NC(=O)N1 (configuration not stated) | inactive
CCN(CC)CCN(C(=O)c1cc(Cl)sc1Cl)c1nc2cc3c(cc2s1)OCO3 | inactive
CCN(C[C@H]1N[C@@](C)(C(=O)OC)[C@H]2C(=O)N(Cc3ccccc3)C(=O)[C@@H]12)C(=O)Nc1ccc(C)cc1 | inactive
COc1ccc(S(=O)(=O)n2ccc(-c3ccc(OCCN(C)c4ccccn4)cc3)n2)cc1 | inactive
S=c1nc[nH]c2c1[nH]c1ccc(Cl)cc12 | inactive
Clc1ccc2c(c1)C1=C(C(c3ccncc3)O2)C(c2ccc(Br)cc2)n2ncnc2N1 (configuration not stated) | inactive
CCS(=O)(=O)N1Cc2ccccc2CC1C(=O)NCC12CC3CC(CC(C3)C1)C2 (configuration not stated) | inactive
CCN1C[C@@H]2[C@@H]3C(=O)N(Cc4ccccc4)C(=O)[C@@H]3[C@](CC)(C1=O)N2C(=O)c1ccc(C(C)(C)C)cc1 | inactive
COc1ccc2c(c1)[C@H]1[C@H](CO2)[C@H](c2ccccc2)[C@]2(C)C(=O)Nc3cc(OC)c(OC)cc3C(=O)N12 | inactive
C[C@@]12C(=O)N(Cc3ccc(F)cc3)CC(=O)N1[C@H]1c3cc(Cl)ccc3OC[C@@H]1[C@@H]2c1ccccc1 | inactive
O=C(O)c1cccc(COc2ccc3c(c2)CCC3)c1 | inactive
COc1ccc([C@H]2/C=C\CN(C(=O)C3CC3)[C@@H](C)C(=O)N2Cc2ccc(F)cc2)cc1 | inactive
CCC(C)(C)NC(=O)C(c1ccc(C)cc1)N(CC1CCCO1)C(=O)c1csnn1 (configuration not stated) | inactive
O=C(CN1CCCN(Cc2ccc(F)cc2Cl)C1=O)NC1CCCCCCC1 | inactive
CCN(CCn1cccn1)C(=O)CC1C(=O)NCCN1CCc1ccccc1 (configuration not stated) | inactive
O=C(C[C@H]1C[C@@H]2c3cc(NC(=O)C4CCC4)ccc3O[C@@H]2[C@@H](CO)O1)NCC(F)(F)F | inactive
